From PubChem BioAssay
A number with no mark means an inactive call. Where a call stands in place of a potency, no number is given. For some assays here: Potency and affinity values are given separately. Calls of active or inactive are those of the source. Unless noted, the rule behind the calls is not given here.

Tests used:
[1] = antimalarial activity against Dd2 strain (AID 2302;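 active = growth inhibition above 50% at the single 2 µM test dose, taken to imply half-maximal potency below 2 µM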); conditions: P. falciparum Dd2 in RBCs, LDH growth readout, 72 h; at 2 µM; stronger effect = higher value
[2] = HepG2 cytotoxicity, primary screen, cytotoxicity control for P. falciparum antimalarial project, cell-based, ATP luminescence (AID 2303;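 active = inhibition above 50%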); conditions: HepG2 viability, 24-48 h, at 10 µM, stronger effect = higher value
[3] = target: L-lactate dehydrogenase (Plasmodium falciparum (isolate CDC / Honduras)) (UniProt Q27743); assay: PfLDH activity inhibition – cell lysate, 3D7 strain, counter-screen for P. falciparum growth inhibition project (AID 2304); conditions: P. falciparum 3D7 crude extract, LDH APAD/NBT absorbance; at 2 µM; stronger effect = higher value
[4] = inhibition of 3D7 malaria parasite growth – strain 3D7 (AID 2306); conditions: P. falciparum 3D7 erythrocytic growth, LDH absorbance, 72 h; at 2 µM; stronger effect = higher value
[5] = target: Calcium-dependent protein kinase 1 (Plasmodium falciparum (isolate 3D7)) (UniProt P62344); assay: PfCDPK1 kinase inhibitors, biochemical, TCAMS library (AID 1159585; cut-off not given, nearly all actives have IC50 up to about 0.98 µM;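 note: inhibitors leave more ATP so luminescence rises with inhibition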); conditions: recombinant PfCDPK1, Kinase-Glo ATP depletion luminescence
[6] = target: Plasmodium falciparum protein kinase 6 (PK6, PF3D7_1337100) (UniProt Q8IDW1); assay: PfPK6 kinase inhibitors, biochemical, TCAMS library (AID 1159586); conditions: recombinant PfPK6, Kinase-Glo ATP depletion luminescence
[7] = target: Protein kinase 7 (PK7), Plasmodium falciparum 3D7 (PF3D7_0213400) (UniProt Q7YTF7); assay: inhibition of Plasmodium PK7 catalytic activity – biochemical, TCAMS antimalarial set, Kinase-Glo luminescence (AID 1159587); conditions: recombinant PfPK7, Kinase-Glo ATP depletion luminescence
[8] = target: Calcium-dependent protein kinase 4 (Plasmodium falciparum (isolate 3D7)) (UniProt Q8IBS5); assay: PfCDPK4 kinase inhibitors, biochemical, TCAMS library (AID 1159588; cut-off not given, nearly all actives have IC50 up to about 0.91 µM); conditions: recombinant PfCDPK4, Kinase-Glo ATP depletion luminescence
Calcium-dependent protein kinase 4 (Plasmodium falciparum (isolate 3D7)), sequence (Q8IBS5 whole entry, looked up): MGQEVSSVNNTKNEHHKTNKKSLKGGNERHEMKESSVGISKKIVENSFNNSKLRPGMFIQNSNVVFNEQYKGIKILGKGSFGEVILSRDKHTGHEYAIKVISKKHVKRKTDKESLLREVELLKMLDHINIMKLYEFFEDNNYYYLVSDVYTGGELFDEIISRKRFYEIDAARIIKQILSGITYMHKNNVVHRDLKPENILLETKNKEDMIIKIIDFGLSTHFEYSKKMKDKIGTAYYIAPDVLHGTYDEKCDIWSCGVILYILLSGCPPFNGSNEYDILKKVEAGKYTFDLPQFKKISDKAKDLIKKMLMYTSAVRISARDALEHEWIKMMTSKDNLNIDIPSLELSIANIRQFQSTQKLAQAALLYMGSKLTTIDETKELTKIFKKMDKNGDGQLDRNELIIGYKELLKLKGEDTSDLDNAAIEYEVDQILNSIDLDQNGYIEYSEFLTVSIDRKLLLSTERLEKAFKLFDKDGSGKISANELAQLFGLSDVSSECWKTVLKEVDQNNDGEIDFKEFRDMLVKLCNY

Calcium-dependent protein kinase 1 (Plasmodium falciparum (isolate 3D7)), sequence (P62344 whole entry, looked up): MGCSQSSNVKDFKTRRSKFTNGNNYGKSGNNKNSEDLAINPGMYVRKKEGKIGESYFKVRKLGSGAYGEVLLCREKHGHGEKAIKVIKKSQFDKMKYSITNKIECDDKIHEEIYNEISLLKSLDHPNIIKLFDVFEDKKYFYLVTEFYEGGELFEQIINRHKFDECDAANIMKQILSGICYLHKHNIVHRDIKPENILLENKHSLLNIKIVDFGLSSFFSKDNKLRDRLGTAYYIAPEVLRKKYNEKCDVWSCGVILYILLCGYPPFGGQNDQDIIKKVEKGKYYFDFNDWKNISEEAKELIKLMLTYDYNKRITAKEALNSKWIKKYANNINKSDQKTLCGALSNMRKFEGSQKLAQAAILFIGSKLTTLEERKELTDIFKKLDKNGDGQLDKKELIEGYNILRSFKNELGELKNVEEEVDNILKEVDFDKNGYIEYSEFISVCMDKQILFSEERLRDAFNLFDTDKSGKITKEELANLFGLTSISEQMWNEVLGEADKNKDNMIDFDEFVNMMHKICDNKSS
L-lactate dehydrogenase (Plasmodium falciparum (isolate CDC / Honduras)), sequence (Q27743 whole entry, looked up): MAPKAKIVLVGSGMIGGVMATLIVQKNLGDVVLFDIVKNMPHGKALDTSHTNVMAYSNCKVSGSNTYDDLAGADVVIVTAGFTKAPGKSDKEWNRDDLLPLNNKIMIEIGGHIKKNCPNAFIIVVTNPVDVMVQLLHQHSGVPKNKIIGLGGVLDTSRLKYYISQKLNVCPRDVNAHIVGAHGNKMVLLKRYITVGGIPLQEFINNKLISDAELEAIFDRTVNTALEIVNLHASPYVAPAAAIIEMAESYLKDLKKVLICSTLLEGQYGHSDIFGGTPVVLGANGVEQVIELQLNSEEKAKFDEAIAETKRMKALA
Plasmodium falciparum protein kinase 6 (PK6, PF3D7_1337100), sequence (Q8IDW1 1-305): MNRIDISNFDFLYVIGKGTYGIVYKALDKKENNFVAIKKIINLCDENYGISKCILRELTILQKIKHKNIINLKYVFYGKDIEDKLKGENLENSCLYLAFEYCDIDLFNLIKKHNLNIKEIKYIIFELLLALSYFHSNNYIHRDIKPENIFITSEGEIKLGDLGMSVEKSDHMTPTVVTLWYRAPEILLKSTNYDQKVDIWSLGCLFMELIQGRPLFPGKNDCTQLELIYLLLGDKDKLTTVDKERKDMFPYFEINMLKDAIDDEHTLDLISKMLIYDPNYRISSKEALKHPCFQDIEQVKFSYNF
Protein kinase 7 (PK7), Plasmodium falciparum 3D7 (PF3D7_0213400), sequence (Q7YTF7 1-343): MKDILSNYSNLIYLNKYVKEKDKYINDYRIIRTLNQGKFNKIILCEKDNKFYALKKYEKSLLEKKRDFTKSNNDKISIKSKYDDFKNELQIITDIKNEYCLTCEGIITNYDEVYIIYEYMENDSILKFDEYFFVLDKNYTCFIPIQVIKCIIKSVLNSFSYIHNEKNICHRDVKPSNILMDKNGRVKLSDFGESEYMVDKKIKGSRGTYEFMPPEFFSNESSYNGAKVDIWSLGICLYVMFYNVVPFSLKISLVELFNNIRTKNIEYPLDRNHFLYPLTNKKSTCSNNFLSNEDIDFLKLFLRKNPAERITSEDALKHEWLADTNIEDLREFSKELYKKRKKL

Row | SMILES | growth inhibition [1] | inhibition [2] | inhibition [3] [%] | growth inhibition [4] | outcome [5] | outcome [6] | outcome [7] | outcome [8]
1 | COc1ccc(CNC2Cc3ccccc3C2)cc1-c1ccc(S(=O)(=O)NCCc2ccccn2)s1 | 22% | 11% | 0 | 92% (active) | inactive | inactive | inactive | inactive
2 | CN(C)c1cc(NC(=O)Nc2ccccc2)c2ccccc2n1 | 98% (active) | 11% | -5 | 101% (active) | inactive | inactive | inactive | inactive
3 | C=CC[C@H](NC(=O)c1ccc(NS(=O)(=O)c2ccc3nc(N)[nH]c(=O)c3c2)cc1)C(=O)OCCCC | 2% | 61% (active) | 1 | 97% (active) | inactive | inactive | inactive | inactive
4 | Cc1c(S(=O)(=O)Nc2ccc3nccc(N4CCN[C@H](C)C4)c3c2)sc2ccc(Cl)cc12 | 0% | 16% | -3 | 96% (active) | inactive | inactive | inactive | inactive
5 | Oc1ccc2[nH]c(-c3cccs3)nc2c1CN1CCC(N2CCCC2)CC1 | 13% | 6% | -3 | 100% (active) | inactive | inactive | inactive | inactive
6 | CCN(CC)CCN1C(=O)c2oc3ccc(F)cc3c(=O)c2C1c1cccc(Cl)c1 (stereo not given) | 93% (active) | -4% | -2 | 99% (active) | inactive | inactive | inactive | inactive
7 | CCN(CC)CCN1C(=O)c2oc3ccc(Cl)cc3c(=O)c2C1c1ccc(SC)cc1 (stereo not given) | 6% | -5% | -6 | 98% (active) | inactive | inactive | inactive | inactive
8 | COc1ccc(CN2CCC(N3CCc4cc(NC(=O)c5cc(C)on5)ccc43)C2)cc1Cl (stereo not given) | 91% (active) | 15% | 2 | 94% (active) | inactive | inactive | inactive | inactive
9 | O=C(NC1CCCCC1)C(c1cccs1)N(CCc1ccccc1)C(=O)c1ccco1 (stereo not given) | 63% (active) | -10% | -1 | 92% (active) | inactive | inactive | inactive | inactive
10 | N=c1n(CCN2CCCC2)c2ccccc2n1CC(O)c1ccc(Cl)c(Cl)c1 (stereo not given) | 6% | 36% | 5 | 100% (active) | inactive | inactive | inactive | inactive
11 | CCOc1ccc(-c2nonc2NC(=O)c2ccc(OC(C)C)cc2)cc1OCC | 100% (active) | 13% | -2 | 100% (active) | inactive | inactive | inactive | inactive
12 | CCCCCN1CCC(NS(=O)(=O)c2ccc(C(=O)Nc3cccc(C(F)(F)F)c3)cc2)C1 (stereo not given) | 0% | 14% | -9 | 94% (active) | inactive | inactive | inactive | inactive
13 | Cc1cccc2[nH]c(-c3cccc(-c4ccc(NC(=O)Nc5ccc(Cl)cc5)cc4)c3)nc12 | 96% (active) | 63% (active) | 0 | 100% (active) | inactive | inactive | inactive | inactive
14 | COC(=O)c1ccc(-c2ccc(-c3cccnc3)cc2C)cc1 | 98% (active) | 81% (active) | 3 | 100% (active) | inactive | inactive | inactive | inactive
15 | FC(F)(F)c1ccc(-c2ccc(CNC3CCN(CCN4CCOCC4)CC3)cc2)cc1 | 74% (active) | 44% | 0 | 103% (active) | inactive | inactive | inactive | inactive
16 | COc1cc(C2CCN(CCCCNC(=O)c3ccc(NC(=O)c4cc(C(F)(F)F)cc(C(F)(F)F)c4)cc3)CC2)ccc1OC(C)C | 100% (active) | 21% | 4 | 100% (active) | inactive | inactive | inactive | inactive
17 | CN1CCC(COc2ccc(CN3CCC(NC(=O)c4cccc(Cl)c4)CC3)cc2)CC1 | 13% | 16% | -2 | 94% (active) | inactive | inactive | inactive | inactive
18 | COc1ccc(C=NNc2c3ccccc3nc3ccccc23)c2ccccc12 | 23% | 9% | 2 | 82% (active) | inactive | inactive | inactive | inactive
19 | OCC1CCN(Cc2ccc(-c3ccc(-c4nc5ccc(F)cc5[nH]4)s3)cc2)CC1 | 98% (active) | 14% | -3 | 101% (active) | inactive | inactive | inactive | inactive
20 | CCC1(C)CC(CCNCc2ccccc2O)(c2ccccc2OC)CCO1 (stereo not given) | 93% (active) | 10% | -2 | 94% (active) | inactive | inactive | inactive | inactive

Row | SMILES | growth inhibition [1] | inhibition [2] | inhibition [3] [%] | growth inhibition [4] | outcome [5] | outcome [6] | outcome [7] | outcome [8]
21 | O=[N+]([O-])c1ccccc1C=NNc1c2c(nc3ccccc13)CCCC2 | 99% (active) | -2% | -3 | 97% (active) | inactive | inactive | inactive | inactive
22 | O=C1CSc2ccc(CNC3CCN(CCc4c(Cl)cnc5ccc(Cl)cc45)CC3)nc2N1 | 92% (active) | 25% | 2 | 101% (active) | inactive | inactive | inactive | inactive
23 | CCNc1cc(C(=O)N[C@@H](Cc2ccccc2)[C@H](O)CNCCC(C)(C)C)c(F)c(N2CCCCS2(=O)=O)c1 | 93% (active) | 2% | 2 | 98% (active) | inactive | inactive | inactive | inactive
24 | CNc1c2c(nc3ccc(NC(=O)CCCCCCc4ccccc4)cc13)CCCC2 | 82% (active) | 0% | 0 | 100% (active) | inactive | inactive | inactive | inactive
25 | CCOCCCNc1ncc(-c2ccsc2)c(-c2nc(C)cs2)n1 | 83% (active) | 0% | 1 | 89% (active) | inactive | inactive | inactive | inactive
26 | O=C(CCNc1ccnc(NCCc2ccccc2)n1)Nc1ccccc1 | 19% | 7% | 2 | 89% (active) | inactive | inactive | inactive | inactive
27 | CCc1ccc(S(=O)(=O)Nc2ccc(CCN3CCC(N4CCCCC4)CC3)cc2)cc1 | 13% | 35% | -2 | 100% (active) | inactive | inactive | inactive | inactive
28 | CCOC(=O)c1c(CCc2ccc(C(F)(F)F)cc2)nc2c(c1-c1ccc(C(=O)N[C@@H](C)c3ccncc3)cc1)C(=O)N1CCC[C@@H]21 | 68% (active) | -3% | -2 | 85% (active) | inactive | inactive | inactive | inactive
29 | O=C(Nc1cccc(F)c1)NC1CCN(c2ccnc3cc(Cl)ccc23)CC1 | 37% | 11% | -4 | 96% (active) | inactive | inactive | inactive | inactive
30 | Cc1nc(C)c(CC(=O)Nc2cccc(-c3cccc(-c4nc5ccc(C(F)(F)F)cc5[nH]4)c3)c2)s1 | 30% | 49% | -4 | 95% (active) | inactive | inactive | inactive | inactive
31 | CC(C)(C)c1ccc(Cn2c(=N)n(CC(=O)c3ccc(-c4ccccc4)cc3)c3ccccc32)cc1 | 50% (active) | 63% (active) | -5 | 98% (active) | inactive | inactive | inactive | inactive
32 | Cc1cc(NC2CCN(CC3CCCCC3)C2)nc(Nc2ccc(Br)cc2)n1 (stereo not given) | 83% (active) | 22% | -1 | 101% (active) | inactive | inactive | inactive | inactive
33 | CN1CCCN(c2ccnc3cc4c(cc23)N(C(=O)c2ccc(Cl)c(Cl)c2)CC4)CC1 | 73% (active) | 20% | 2 | 101% (active) | inactive | inactive | inactive | inactive
34 | O=C(CC1SC(N2N=C(c3cccs3)CC2c2ccccc2)=NC1=O)Nc1ccccc1F (stereo not given) | 76% (active) | 9% | -2 | 87% (active) | inactive | inactive | inactive | inactive
35 | COc1ccccc1C(=O)Nc1cccc(N2CCC(NCc3ccc(-n4cccn4)cc3)CC2)c1 | 30% | 9% | -1 | 86% (active) | inactive | inactive | inactive | inactive
36 | Cc1[nH]c(C)c(-c2ccc(-c3cccc(Cl)c3)nc2)c(=O)c1Cl | 97% (active) | 15% | 0 | 97% (active) | inactive | inactive | inactive | inactive
37 | COc1cc(C(=O)N2CCOC(CCN3CCC(Cc4ccc(F)cc4)CC3)(c3ccc(Cl)c(Cl)c3)C2)cc(OC)c1OC (stereo not given) | 58% (active) | 44% | -5 | 88% (active) | inactive | inactive | inactive | inactive
38 | CCc1cn2c3c(cc(C(=O)N[C@@H](Cc4cccc(F)c4)[C@H](O)CNC4CC4)cc13)N(C)S(=O)(=O)CC2 | 98% (active) | 2% | 1 | 98% (active) | inactive | inactive | inactive | inactive
39 | Cc1cc(NC(=O)c2cccs2)ccc1OC1CCN(Cc2ccccc2)C1 (stereo not given) | 87% (active) | 7% | -1 | 84% (active) | inactive | inactive | inactive | inactive
40 | CC(C)C[C@H](NC(=O)c1cc(-c2ccc(C(C)(C)C)cc2)no1)C(=O)O (tested in a mixture with another compound) | 6% | 3% | -3 | 95% (active) | inactive | inactive | inactive | inactive
